Compound activity (PubChem)
PDI turbidity: inhibitors of human PDI, primary screen, biochemical, turbidity, single point, plate reader | Protein disulfide-isomerase (Homo sapiens), P07237 | PDI insulin aggregation turbidity, A650, 90 min | inhibition, % at 10 µM | 0.052% of 350,000 active | AID 588391, 2011;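 active = mean inhibition across replicates of 30% or more, whatever share of single replicates reach that level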
ERAP1 inh: human ERAP1 aminopeptidase inhibitors, primary screen, biochemical, single point, plate reader; recombinant ERAP1, Leu-AMC fluorescence, 60 min; 0.15% of 340,000 active; Endoplasmic reticulum aminopeptidase 1 (Homo sapiens), Q9NZ08; inhibition, % at 10.7 µM;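 active = mean replicate inhibition of at least 30%, or all replicates individually reaching that 30% level; inactive = mean below 30% and not every replicate reaching it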
HDAC3 inhib: HDAC3 deacetylase inhibitors, primary screen, biochemical, fluorescence, cell-free homogeneous. recombinant HDAC3, fluorogenic peptide/trypsin coupled. inhibition, % at 8.3 µM. Histone deacetylase 3 (Homo sapiens), O15379. AID 2718, 2010. 0.15% of 320,000 active; in the data active = inhibition above about 26%, passing the limit was not always enough
SIRT5 inh: SIRT5 desuccinylase inhibitors, primary screen, biochemical, fluorescence imaging, single point, set 5; 1.1% of 330,000 active; NAD-dependent protein deacylase sirtuin-5, mitochondrial (Homo sapiens), Q9NXA8; AID 652115, 2013; Purified SirT5, succinyl-peptide AMC, trypsin-coupled fluorescence; inhibition, % at 15 µM; in the data active = inhibition above about 15%
Target sequence (Q9NXA8 whole entry, looked up): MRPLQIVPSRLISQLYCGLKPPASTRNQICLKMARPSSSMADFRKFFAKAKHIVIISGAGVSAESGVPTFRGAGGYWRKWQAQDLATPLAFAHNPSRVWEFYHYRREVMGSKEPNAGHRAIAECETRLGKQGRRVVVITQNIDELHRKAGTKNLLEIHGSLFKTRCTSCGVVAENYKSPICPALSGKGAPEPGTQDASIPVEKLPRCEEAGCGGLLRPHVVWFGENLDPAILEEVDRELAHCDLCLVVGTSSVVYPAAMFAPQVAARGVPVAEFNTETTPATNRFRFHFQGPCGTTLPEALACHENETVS
ERp5 inh: inhibitors of ERp5-driven insulin aggregation, primary screen, biochemical, turbidity, absorbance 650 nm, single point. AID 651711, 2012. inhibition, % at 9.99 µM. 0.05% of 350,000 active. 90 min;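 active = mean replicate inhibition above about 25%, with every replicate also reaching it, limit read from the data, passing the limit was not always enough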
Each line names hits and unclear results; the compound was inactive in the other large screens. The entries come from a sample that favours hits as a whole.

Cc1ccc(Cc2c(-c3ccc(Br)cc3)nc3cc(C)ccn23)cc1	SIRT5 inh 28 (no result: HDAC3 inhib)
COc1ccc(S(=O)(=O)N(C)C[C@@H]2OCCCC[C@H](C)Oc3ccc(NC(=O)Nc4ccc(F)cc4)cc3C(=O)N([C@H](C)CO)C[C@H]2C)cc1	SIRT5 inh 17 (no result: PDI turbidity, HDAC3 inhib)
O=C(Oc1ccc(Oc2ccccc2)cc1)N1CCC(O)CC1	SIRT5 inh 34
CC(=O)c1c(C)nn(C(=O)c2cccs2)c1C	HDAC3 inhib 41 (no result: PDI turbidity)
CS(=O)(=O)Nc1ccc2c(c1)[C@H]1C[C@@H](CC(=O)NC3CCCCC3)O[C@H](CO)[C@H]1O2	none (no result: PDI turbidity, HDAC3 inhib)
O=C(C[C@@H]1C=C[C@H](NC(=O)c2ccccc2)[C@H](CO)O1)NCc1ccc(Oc2ccccc2)cc1	none (no result: PDI turbidity, HDAC3 inhib)
CN(c1ccccc1)S(=O)(=O)c1cccc(NC(=O)COc2ccccc2)c1	none (no result: HDAC3 inhib)
Cc1cc(O)c(/C=N/c2ccccn2)c(=O)o1	none
CC(C)(C)n1nnnc1C(c1cccc(C(F)(F)F)c1)N1CCOCC1 (stereo not drawn)	none
CCOc1ccc(-c2csc3nc[nH]c(=O)c23)cc1	none
CCOc1cc(/C=C2\SC(=S)N(C(C(=O)O)c3ccccc3)C2=O)ccc1O (stereo not drawn)	PDI turbidity 35 (no result: ERAP1 inh)
O=c1c(O)cccc2cc(O)c(O)c(O)c12	SIRT5 inh 33
O=C(NCCN1CCOCC1)C1CCC(CNS(=O)(=O)c2ccc(Cl)cc2)CC1 (stereo not drawn)	SIRT5 inh 24
CC(=O)Oc1oc(-c2ccccc2)nc1/C=N/c1ccccn1	HDAC3 inhib 84
O=C(Nc1ccc2c(c1)OCCO2)C(c1ccnc2ccccc12)N1CCN(c2ccc(F)cc2)CC1 (stereo not drawn)	SIRT5 inh 29 (no result: PDI turbidity, HDAC3 inhib)
CN1CCN(C(=O)C[C@@H]2CC[C@@H]3[C@H](COC[C@@H](O)CN3C(=O)C3CCOCC3)O2)CC1	none (no result: PDI turbidity, HDAC3 inhib)
COc1ccccc1CN1C[C@H](C)[C@H](OC)CN(C)C(=O)c2ccc(NC(C)=O)cc2OC[C@H]1C	none (no result: PDI turbidity, HDAC3 inhib)
O=C(C[C@H]1C[C@H]2c3cc(NC(=O)C4CCC4)ccc3O[C@H]2[C@H](CO)O1)NCc1ccc(-c2ccccc2)cc1	none (no result: PDI turbidity, HDAC3 inhib)
CN1[C@@H]2Cn3c(ccc(C4=CCCCC4)c3=O)[C@H]1[C@@H](C(=O)NCc1cc(F)cc(F)c1)[C@@H]2CO	none (no result: PDI turbidity, HDAC3 inhib)
C[C@@H]1CN([C@H](C)CO)C(=O)c2cccc(NS(=O)(=O)c3cccs3)c2O[C@@H]1CN(C)C	none (no result: PDI turbidity, HDAC3 inhib)
Cc1noc(C)c1COc1ccc(C(=O)N2CCN(S(=O)(=O)c3cccc(F)c3)CC2)cc1	SIRT5 inh 28
O=C(Cc1ccc(F)cc1)Nc1nc(-c2ccc(F)c(F)c2)cs1	SIRT5 inh 16
CN1c2ccc(-c3ccccc3)cc2[C@H]2[C@H](CCN2C(=O)c2ccccc2F)[C@H]1CO	none (no result: PDI turbidity, HDAC3 inhib)
CN1C(=O)c2cc(NS(C)(=O)=O)ccc2OC[C@H]2O[C@@H](CC(=O)O)CC[C@@H]21	none (no result: PDI turbidity, HDAC3 inhib)
CCCCCCSc1ccc([C@@H]2[C@@H]3C(=O)N(C)C(=O)[C@@H]3[C@]3(C(=O)OC)CCCCN23)cc1OC	HDAC3 inhib 36
C[C@@H]1CN([C@@H](C)CO)C(=O)c2cc(NC(=O)Cc3ccccc3)ccc2O[C@H]1CN(C)Cc1ccc(Oc2ccccc2)cc1	none (no result: PDI turbidity, HDAC3 inhib)
COc1ccc(-c2nn(CCC(=O)O)cc2/C=C2\SC(N)=NC2=O)cc1OC	SIRT5 inh 28
CCOc1ccccc1-n1nnnc1SCC(=O)NC(=O)Cc1ccccc1	ERAP1 inh 33 (no result: HDAC3 inhib)
COc1ccccc1-c1cn(CC[C@@H]2CC[C@@H](NC(=O)C3CC3)[C@@H](CO)O2)nn1	none (no result: PDI turbidity, HDAC3 inhib)
CN1C(=O)c2cc(NC(=O)C3CC3)ccc2OC[C@H]2O[C@H](CC(=O)NCc3ccccc3F)CC[C@H]21	none (no result: PDI turbidity, HDAC3 inhib)
C[C@H]1CN([C@@H](C)CO)C(=O)c2cc(NS(=O)(=O)c3ccc(Cl)cc3)ccc2O[C@@H]1CN(C)S(=O)(=O)c1cn(C)cn1	none (no result: PDI turbidity, HDAC3 inhib)
CC(OC(=O)CC1CCCCC1)C(=O)Nc1ccc(F)cc1 (stereo not drawn)	SIRT5 inh 21
C/C=C/c1cccc(-c2nc(C(=O)NCCC)cc3c2[C@@H](CCO)N([S@](=O)C(C)(C)C)C3)c1	none (no result: PDI turbidity, HDAC3 inhib)
